{"source": "PubChem BioAssay (EPA / NIEHS)", "note": "Activity calls are given as the source filed them. The calls were made as follows: active = hit-call score of the fitted dose curve at least 0.9, where 1 is the maximum; inactive = score below 0.9."}
{"read-out": "Bcl-2 (BAD) gene, BAD (gene 572)", "assay": "LTEA_HepaRG_BAD: Life Technologies and Expression Analysis (LTEA) Assay for Bcl-2 (BAD) gene using HepaRG (AID 2283469)", "details": "mRNA level, 48 h; actives raise or lower the signal", "how_it_was_run": "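Read-out: qRT-PCR of BAD mRNA, normalized to three housekeeping genes. Human HepaRG cultures got 48 h chemical exposure in 0.5% DMSO, duplicate eight-point half-log series topping at 100 uM. Gain or loss of signal fitted versus DMSO vehicle.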"}
{"smiles": "COP(=O)(NC(C)=O)SC", "note": "(stereo not given)", "outcome": "inactive"}
{"smiles": "CSc1nc(NC(C)C)nc(NC(C)C)n1", "outcome": "inactive"}
{"smiles": "COP(=O)(OC)OC(Br)C(Cl)(Cl)Br", "note": "(stereo not given)", "outcome": "inactive"}
{"smiles": "CC(=NC#N)N(C)Cc1ccc(Cl)nc1", "outcome": "inactive"}
{"smiles": "CN1COCN(Cc2cnc(Cl)s2)C1=N[N+](=O)[O-]", "outcome": "inactive"}
{"smiles": "COc1ccc(C(=CC(=O)N2CCOCC2)c2ccc(Cl)cc2)cc1OC", "outcome": "inactive"}
{"smiles": "CNC(=O)ON=C(C)SC", "outcome": "inactive"}
{"smiles": "CCOP(=S)(OCC)SCCSCC", "outcome": "inactive"}
{"smiles": "COP(=O)(OC)C(O)C(Cl)(Cl)Cl", "note": "(stereo not given)", "outcome": "inactive"}
{"smiles": "CCOP(=O)(OCC)Oc1cc(C)nc(C(C)C)n1", "outcome": "inactive"}
{"smiles": "CCC(CC)Nc1c([N+](=O)[O-])cc(C)c(C)c1[N+](=O)[O-]", "outcome": "inactive"}
{"smiles": "CCOP(=S)(OCC)Oc1ccc([N+](=O)[O-])cc1", "outcome": "inactive"}
{"smiles": "CC(C1CC1)C(O)(Cn1cncn1)c1ccc(Cl)cc1", "note": "(stereo not given)", "outcome": "inactive"}
{"smiles": "CNC(=O)ON=C(SC)C(=O)N(C)C", "outcome": "inactive"}
{"smiles": "CNC(=O)Oc1cccc2c1OC(C)(C)O2", "outcome": "inactive"}
{"smiles": "CCc1cnc(C2=NC(C)(C(C)C)C(=O)N2)c(C(=O)O)c1", "note": "(stereo not given)", "outcome": "inactive"}
{"smiles": "Cc1cc(C2CC2)nc(Nc2ccccc2)n1", "outcome": "inactive"}
{"smiles": "CCCSP(=O)(OCC)SCCC", "outcome": "inactive"}
{"smiles": "COc1cc(OC)nc(Sc2cccc(Cl)c2C(=O)O)n1", "outcome": "inactive"}
{"smiles": "CC1(C(=O)Nc2ccc(O)c(Cl)c2Cl)CCCCC1", "outcome": "inactive"}
{"smiles": "CSc1nnc(C(C)(C)C)c(=O)n1N", "outcome": "inactive"}
{"smiles": "CCC(=O)Nc1ccc(Cl)c(Cl)c1", "outcome": "inactive"}
{"smiles": "CCOP(=O)(NC(C)C)Oc1ccc(SC)c(C)c1", "note": "(stereo not given)", "outcome": "inactive"}
{"smiles": "CC1=NNC(=O)N(/N=C/c2cccnc2)C1", "outcome": "inactive"}
{"smiles": "CSC1=N[C@@](C)(c2ccccc2)C(=O)N1Nc1ccccc1", "outcome": "inactive"}
{"smiles": "CC(Oc1cccc(Cl)c1)C(=O)O", "note": "(stereo not given)", "outcome": "inactive"}
{"smiles": "CCCCOC(=O)c1ccccc1C(=O)O", "outcome": "inactive"}
{"smiles": "CON=C(C(=O)OC)c1ccccc1CON=C(C)c1cccc(C(F)(F)F)c1", "outcome": "inactive"}
{"smiles": "C#CC(C)(C)NC(=O)c1cc(Cl)cc(Cl)c1", "outcome": "inactive"}
{"smiles": "CC[C@H](C)[C@H]1O[C@]2(C=C[C@@H]1C)C[C@@H]1C[C@@H](C/C=C(\\C)[C@@H](O[C@H]3C[C@H](OC)[C@@H](O[C@H]4C[C@H](OC)[C@@H](NC)[C@H](C)O4)[C@H](C)O3)[C@@H](C)/C=C/C=C3\\CO[C@@H]4[C@H](O)C(C)=C[C@@H](C(=O)O1)[C@]34O)O2", "outcome": "inactive"}
{"smiles": "Nc1c(Cl)cc([N+](=O)[O-])cc1Cl", "outcome": "inactive"}
{"smiles": "CC(C)N(C(=O)SCC(Cl)=C(Cl)Cl)C(C)C", "outcome": "inactive"}
{"smiles": "Cc1nn(-c2cc(NS(C)(=O)=O)c(Cl)cc2Cl)c(=O)n1C(F)F", "outcome": "inactive"}
{"smiles": "CNc1cnn(-c2cccc(C(F)(F)F)c2)c(=O)c1Cl", "outcome": "inactive"}
{"smiles": "C#CCC1=C(C)C(OC(=O)C2C(C=C(C)C)C2(C)C)CC1=O", "note": "(stereo not given)", "outcome": "inactive"}
